# Sampled rows, rich in hits. Any-hit rate of the full collection: about 3.1%.
# BoNT A protease – BoNT/A light chain protease inhibitors, primary screen, biochemical, flow cytometry, MLPCN library; multiplex microsphere protease substrate cleavage; inhibition, % at 10 µM; AID 588499, 2011; Botulinum neurotoxin type A light chain protease (Clostridium botulinum A str. ATCC 3502); 360,000 tested, 0.17% active
# Anthrax LF inh2 – Bacillus anthracis LF protease inhibitors, primary screen, biochemical, multiplex microsphere, MLPCN library. Lethal factor (Bacillus anthracis), P15917. multiplex microsphere protease cleavage assay. inhibition, % at 10 µM. 360,000 tested, 0.12% active
# Target sequence (P15917 whole entry, looked up): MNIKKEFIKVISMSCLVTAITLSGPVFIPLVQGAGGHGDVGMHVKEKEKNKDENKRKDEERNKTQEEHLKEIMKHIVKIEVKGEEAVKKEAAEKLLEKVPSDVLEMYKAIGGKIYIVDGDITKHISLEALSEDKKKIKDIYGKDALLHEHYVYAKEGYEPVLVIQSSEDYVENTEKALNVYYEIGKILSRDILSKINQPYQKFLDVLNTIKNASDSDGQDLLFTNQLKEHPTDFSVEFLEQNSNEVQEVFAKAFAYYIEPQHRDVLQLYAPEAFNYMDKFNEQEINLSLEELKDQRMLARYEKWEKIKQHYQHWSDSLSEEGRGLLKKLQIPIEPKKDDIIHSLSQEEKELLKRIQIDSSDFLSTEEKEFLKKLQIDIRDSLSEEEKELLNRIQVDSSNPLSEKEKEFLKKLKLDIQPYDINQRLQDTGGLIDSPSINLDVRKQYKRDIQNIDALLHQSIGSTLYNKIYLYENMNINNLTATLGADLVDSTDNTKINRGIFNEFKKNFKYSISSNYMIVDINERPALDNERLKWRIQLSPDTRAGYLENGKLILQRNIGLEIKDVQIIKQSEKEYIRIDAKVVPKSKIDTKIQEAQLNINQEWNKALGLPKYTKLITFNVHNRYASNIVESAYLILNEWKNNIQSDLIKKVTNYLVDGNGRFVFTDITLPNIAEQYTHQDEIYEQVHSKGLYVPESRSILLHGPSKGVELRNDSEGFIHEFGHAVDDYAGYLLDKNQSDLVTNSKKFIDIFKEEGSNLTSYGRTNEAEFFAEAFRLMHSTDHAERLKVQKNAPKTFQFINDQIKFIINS
# BoNT F protease – BoNT/F light chain protease inhibitors, primary screen, biochemical, flow cytometry, MLPCN library; inhibition, % at 10 µM; Multiplex microsphere protease cleavage assay; 360,000 tested, 0.22% active; AID 588497, 2011; Botulinum neurotoxin type F light chain protease (Clostridium botulinum); in the data active = inhibition above about 35%, passing the limit was not always enough; inconclusive = no clear call, values can overlap the other calls
# Autofluor counter – flagged as autofluorescent in microsphere protease counterscreen | compound autofluorescence counterscreen, microsphere flow cytometry; stronger effect = higher value | fluorescence intensity (test concentration not listed) | 360,000 tested, 3.1% active | AID 624483; in the data active = fluorescence intensity above about 16000; inconclusive = no clear call, values can overlap the other calls
# SSB-PriA inh – inhibitors of Klebsiella pneumoniae PriA binding to SSB C-terminal tail, primary screen, biochemical, AlphaScreen. inhibition, % at 33 µM. 430,000 tested, 0.6% active. AID 1272365, 2023. AlphaScreen SSBct-PriA binding, biotinylated peptide; in the data active = inhibition mostly above about 37%, no sharp cut-off; inactive = mostly below about 20%
# Numbers stand for hits; - = inactive; ? = inconclusive; . = no result given. Rule as the data show it, unless noted: active = inhibition above about 30%; inconclusive = no clear call, values can overlap the other calls; inactive = below that.
SMILES,BoNT A protease,Anthrax LF inh2,BoNT F protease,Autofluor counter,SSB-PriA inh
CCOC(=O)c1cnn(CCOC(=O)Cc2cccs2)c1NC(=O)Cc1cccs1,-,-,-,22856,-
Cc1ccc(-c2nnn(CC(=O)N(Cc3cccs3)C(C(=O)NC3CCCC3)c3ccco3)n2)o1 (stereo unspecified),-,-,-,16932,-
CC(=O)Nc1ccc(Nc2ncnc3c2cnn3-c2ccc(C)cc2C)cc1,-,?,?,?,-
COc1cc(C(=O)NC(=S)NNC(=O)c2cnccn2)cc(OC)c1OC,-,-,-,-,81.8
Cc1cc(C)n(-c2nc3ccccc3c(=O)n2OCC(C)C)n1,-,-,-,-,-
CN1C(=O)C(C)(C)COc2ccc(NS(=O)(=O)Cc3ccc(F)cc3)cc21,.,.,.,.,-
C=CCn1c(=S)sc2c(=O)[nH]cnc21,-,53.0,?,-,-
Cc1cccc(CSc2nnc(N)n2-c2ccccc2)c1,-,-,-,22675,-
O=C(Cn1c(/C=C/c2ccccc2)nc2ccccc21)NCc1ccco1,.,.,.,.,-
COc1ccc(O)c(CN2CCN(C/C=C/c3ccccc3)CC2)c1,-,-,-,24344,-
Cc1cc(C(=O)Nc2nc3c(s2)CN(C(=O)c2ccc4ncsc4c2)CC3)no1,.,.,.,.,-
CC(C)c1nnc(NC(=O)CSc2nc3ccccc3s2)s1,-,-,-,20149,-
CCCOc1ccc(/C=C/C(=O)Nc2ccc([N+](=O)[O-])cc2C)cc1,-,-,-,-,-
Cc1oc2cc(OC(=O)N3CCOCC3)ccc2c(=O)c1-c1nc2ccccc2s1,.,.,.,.,-
CCc1ccc(CNc2ccc3c(c2)ncn3C)cc1,-,-,-,21662,-
O=c1[nH]cnc2c1cnn2Cc1ccccc1,?,-,-,21532,-
C=CCn1c(=O)c2ccccc2n2c(SC(C)C(N)=O)nnc12 (stereo unspecified),-,-,-,-,-
COC(=O)c1ccc(NC(=O)CCc2csc3nc(-c4ccccc4)cn23)cc1,.,.,.,.,-
COC(=O)N1CCc2ccc(NC(=O)Cc3c(F)cccc3Cl)cc2C1,.,.,.,.,-
CCc1nnc(NC(=O)CSc2nc3ccccc3s2)s1,-,-,-,-,-
Cc1cc2c3c(c1)C1(SCC(=O)N1c1ccc(F)cc1)C(=O)N3C(C)(C)CC2C (stereo unspecified),-,-,-,18092,-
O=C(COc1ccc(Cl)cc1)NCC(=O)NN=Cc1cccs1,.,.,.,.,-
O=C(c1ccc(Br)o1)N1CCN(C/C=C/c2ccccc2)CC1,-,-,-,-,-
CCC(=O)N(C1=C(NC)C(=O)c2ccccc2C1=O)C(C)C,-,-,-,-,-
Cc1ccccc1N=C1NN=C(c2ccccc2F)CS1,-,-,-,-,39.2
SMILES,BoNT A protease,Anthrax LF inh2,BoNT F protease,Autofluor counter,SSB-PriA inh
COC(=O)c1ccccc1NC(=O)c1cc(-c2ccco2)on1,-,-,-,-,-
O=[N+]([O-])c1cc2cccnc2c2ncccc12,.,.,.,.,48
O=C(CCCCn1c(=S)[nH]c2ccsc2c1=O)NCc1ccco1,-,-,-,16657,-
CCOC(=O)C1=C(C)NC2=C(C(=O)C(C(=O)OC)C(C)C2)C1c1ccc(OC)c(O)c1 (stereo unspecified),?,-,-,23122,-
Cn1cc(C(=O)NCC2CCN(S(=O)(=O)c3cccnc3)CC2)nn1,.,.,.,.,-
O=C(Nc1cnoc1)[C@@H]1CC=CCC1,.,.,.,.,-
C=CCn1c(=S)[nH]c2cc(-c3ccccc3)sc2c1=O,-,-,-,-,-
CN(C)S(=O)(=O)c1ccc2nc(NC(=O)c3cccs3)sc2c1,-,-,-,21214,-
Nc1ncnc2nc(SCCN3CCCCC3)[nH]c12,-,-,-,16379,-
CCCCn1c(NS(=O)(=O)c2ccc(Cl)cc2)c(S(=O)(=O)c2ccccc2)c2nc3ccccc3nc21,.,.,.,.,-
CC(C)n1nc(C(=O)OCC(=O)c2c[nH]c3ccccc23)c2ccccc2c1=O,-,-,-,-,-
Cc1cccc(CC(=O)NCC(O)c2ccsc2)c1 (stereo unspecified),.,.,.,.,-
CC(C)(C)c1ccc(C(=O)N/C(=C/c2ccco2)C(=O)NCCCn2ccnc2)cc1,.,.,.,.,63.2
CCC(C)NC(=O)c1ccc(CSCc2ccc(Cl)cc2)o1 (stereo unspecified),-,-,-,-,-
COC(=O)c1ccccc1OS(=O)(=O)N(C)C,-,-,-,-,-
CCOC(=O)C1(S(=O)(=O)c2ccc(Cl)cc2)CCN(Cc2ccc(Cl)cc2)CC1,-,-,-,23017,-
CCN(CC)C(=O)c1cc(-c2ccc(Br)cc2)on1,-,-,-,23321,-
CC(C)C(=O)Nc1nc(-c2ccccc2)ns1,?,-,-,22460,-
COc1ccc(-c2cn3c(CCC(=O)Nc4ccc5c(c4)OCO5)csc3n2)cc1,.,.,.,.,38.0
O=C(Nc1ccon1)c1cccc(S(=O)(=O)N2CCCC2)c1,-,-,-,19894,-
C=CCn1cc(C(=O)NCCCOCC)c(=O)c2cc(S(=O)(=O)N(CC)CC)ccc21,-,-,-,23558,-
CCc1ccc(CCC(=O)Nc2sc(C)c(C)c2C(=O)OC)o1,-,-,-,21036,-
Cc1cc(C)nc(SCC(=O)Nc2ncc3c(n2)CC(C)(C)CC3=O)n1,-,-,-,20783,-
CCOC(=O)c1cnn(-c2nc(-c3ccccc3F)cs2)c1C(F)(F)F,?,-,-,19894,-
Cc1cccc(N2CCN(c3nccnc3SCC(=O)Nc3ccc4c(c3)OCO4)CC2)c1C,.,.,.,.,-
SMILES,BoNT A protease,Anthrax LF inh2,BoNT F protease,Autofluor counter,SSB-PriA inh
Cc1cccc(NC(=O)C2CCCN2C(=O)OCC(C)C)c1C (stereo unspecified),-,-,-,21398,-
CCN(c1cccc(C)c1)C(C(=O)Nc1ccc(OC)cc1)c1cc2c(cc1[N+](=O)[O-])OCO2 (stereo unspecified),-,-,-,-,40.1
C=CCCC(=O)NC[C@](C)(O)COC,.,.,.,.,-
c1ccc(CNc2ncnc3c2cnn3-c2ccccc2)cc1,-,-,-,16180,-
CC(C)(C)NC(=O)CSc1nsc(SCC(=O)NC(C)(C)C)c1C#N,-,-,-,17119,-
Cc1ccc(-n2ncc(C(=O)N3CCc4ccccc4C3)c2NC(=O)c2ccco2)cc1C,-,-,-,23443,-
Cc1ccccc1OCC(=O)N(Cc1ccc(N(C)C)cc1)C1CCS(=O)(=O)C1 (stereo unspecified),-,-,-,23914,-
O=C(N/N=C/c1c(Cl)cccc1Cl)c1cccc(F)c1,-,-,-,-,.
CCSc1nnc(-c2ccc(S(=O)(=O)NCc3cccs3)cc2)o1,-,-,-,20964,-
COc1ccc(OC)c(-c2csc(NC(=O)C3CCCN3S(C)(=O)=O)n2)c1 (stereo unspecified),.,.,.,.,-
CCNC(=O)c1csc(NC(=O)c2cccs2)n1,.,.,.,.,-
